Sampled rows, rich in hits. Any-hit rate of the full collection: about 19%.
TDP1 cell CPT – qHTS for Inhibitors of human tyrosyl-DNA phosphodiesterase 1 (TDP1): qHTS in cells in presence of CPT; Potency, µM (series often up to 46.2 µM), for the others: at the highest dose activity change, negative = growth inhibition, usual class: inhibitors; AID 686979, 2013; hit rate 12% among 420,000; chicken DT40 Tdp1-/-;hTDP1 cells + 20 nM CPT, ATP luminescence, 48 h; further: potency means the concentration at half of the fitted maximal effect; nearly all actives have a fitted effect of over 55% in size
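Chicken DT40 Tdp1-/- cells stably complemented with human TDP1 were seeded at 400 cells/well in medium containing 20 nM camptothecin, exposed to pin-transferred compounds, and grown at 37 °C for at least 48 hr. Viability was read as ATP luminescence.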
DT40 TDP1 no CPT – qHTS for Inhibitors of human tyrosyl-DNA phosphodiesterase 1 (TDP1): qHTS in cells in absence of CPT | DT40 Tdp1-/- hTDP1 cells, no CPT, ATP luminescence, 48 h | Potency, µM (top dose mostly 46.2 µM), for inactives: top-dose activity change, negative = growth inhibition, most hits filed as inhibitors | hit rate 15% among 420,000 | AID 686978, 2013; further: potency means the concentration at half of the fitted maximal effect; nearly all actives have a fitted effect of over 55% in size
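Stably hTDP1-transfected Tdp1-null chicken DT40 cells were treated with library compounds minus camptothecin and grown for at least 48 hr at 37 °C, after which cellular ATP was quantified by luminescence.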
HT1080NT lethal – qHTS for induction of synthetic lethality in tumor cells producing 2HG: qHTS for the HT-1080-NT fibrosarcoma cell line | Potency, µM (series often up to 46.1 µM), for inactives: at the top dose activity, negative = less viability, hits mostly cytotoxic | AID 686970, 2013 | HT-1080-NT fibrosarcoma viability, CellTiter-Glo ATP luminescence, 48 h | hit rate 1.6% among 360,000;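 further: NT is the 2HG producing partner of a matched IDH1 knockdown line; potency means the concentration at half of the fitted maximal effect; 0% = DMSO-treated cells and -100% = media-only wells without cells; nearly all actives have a fitted effect of over 55% in size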
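Toxicity toward the 2HG-producing NT line was scored as %Activity, normalised to DMSO and no-cell wells, from CellTiter-Glo luminescence after 48 hours' treatment.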
HT1080 IDH1KD tx – qHTS for induction of synthetic lethality in tumor cells producing 2HG: qHTS for the HT-1080-IDH1KD cell line | Potency, µM (doses to about 46.1 µM), without a hit: top-dose activity, negative = toxicity, most hits filed as cytotoxic | AID 686971, 2013 | hit rate 2% among 360,000 | HT-1080 IDH1 knockdown viability, ATP luminescence, 48 h;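 further: potency means the concentration at half of the fitted maximal effect; 0% = DMSO wells and -100% = cell-free medium wells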
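Assay cells: HT-1080 with IDH1 knockdown, 750 per well, RPMI/5% FBS. Exposure: 48 h at 37 °C following 2 h pre-incubation. Read: CellTiter-Glo luminescence; fitted concentration-response, curve class assigned.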
IL1B secr inh – qHTS for Inhibitors of Inflammasome Signaling: IL-1-beta AlphaLISA Primary Screen | hit rate 4.7% among 360,000 | activity change, % at 57.5 µM | THP-1 LPS/ATP IL-1B secretion, AlphaLISA, 16 h; hits give low values; in the data active means activity change below about -50%; inconclusive means mostly about -30% to -49%
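Secreted IL-1B measured by AlphaLISA bead assay after 16 h compound exposure of THP-1 cells; compounds (final up to 57.5 uM) added 1 h before LPS (250 ng/mL) and ATP (1.25 mM) stimulation; lower signal means less secretion.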
* hit, by the source's call. Unless noted, the call rests on the fitted dose curve; in most records, active means well fitted curve in the direction sought with a large enough effect; inconclusive means small, poorly fitted or top-dose-only effect, or another doubt; inactive means no such curve, though single readings can be large; an effect the other way counts as inactive or inconclusive. Unless noted, on the % scale 0 is the no-effect control and ±100 the full control effect.

Screening COc1ccc(CN2C(=NC(=O)c3ccccc3)SC3CS(=O)(=O)CC32)cc1 (centres undefined) returned TDP1 cell CPT -13%, DT40 TDP1 no CPT 4%, HT1080NT lethal -3%, HT1080 IDH1KD tx 1% and IL1B secr inh -2.
For Cn1c(SCc2nc(-c3ccccc3)no2)nnc1-c1ccco1 the results were TDP1 cell CPT -3%, DT40 TDP1 no CPT -6%, HT1080NT lethal 7%, HT1080 IDH1KD tx 4% and IL1B secr inh 6.
`Cn1c(CCNC(=O)c2ccccc2F)nnc1SCc1nc2ccccc2c(=O)[nH]1` gave TDP1 cell CPT -2%, DT40 TDP1 no CPT -3%, HT1080NT lethal -8%, HT1080 IDH1KD tx -3% and IL1B secr inh 7.
For Clc1ccccc1-c1nc2ccccc2c2nc3ccccc3n12 the results were TDP1 cell CPT inconclusive, DT40 TDP1 no CPT 13µM*, HT1080NT lethal 6%, HT1080 IDH1KD tx 0% and IL1B secr inh 10.
For Cc1ccc(Cn2ccc(NC(=O)c3cc(-c4ccc(Cl)cc4)on3)n2)cc1 the results were TDP1 cell CPT -27%, DT40 TDP1 no CPT -16%, HT1080NT lethal 11%, HT1080 IDH1KD tx 7% and IL1B secr inh 15.
For COc1ccccc1Nc1nnc(C)c(=O)[nH]1 the results were TDP1 cell CPT 8%, DT40 TDP1 no CPT -7%, HT1080NT lethal -2%, HT1080 IDH1KD tx -3% and IL1B secr inh 26.
For Cn1nnnc1SCC1=C(C(=O)O)N2C(=O)[C@@H](NC(=O)[C@H](OC=O)c3ccccc3)[C@H]2SC1 the results were TDP1 cell CPT -4% and DT40 TDP1 no CPT -9%.
For COc1ccc(OC)c(C2=C/C(=C/c3ccccn3)C(=O)O2)c1 the results were TDP1 cell CPT -5%, DT40 TDP1 no CPT -34%, HT1080NT lethal -11%, HT1080 IDH1KD tx 3% and IL1B secr inh -10.
`CCOC(=O)C1(CCCc2ccccc2)CCN(Cc2cn(CC)nc2C)CC1` gave TDP1 cell CPT inconclusive, DT40 TDP1 no CPT inconclusive, HT1080NT lethal inconclusive, HT1080 IDH1KD tx inconclusive and IL1B secr inh -77*.
`COc1ccc(C(=O)O)cc1Nc1cc(C)nc2ncnn12` gave TDP1 cell CPT -14%, DT40 TDP1 no CPT -2%, HT1080NT lethal -1%, HT1080 IDH1KD tx 1% and IL1B secr inh 1.
`Cc1c(CCOC(=O)c2ccccc2)sc[n+]1CC(=O)c1ccc(Br)cc1` gave TDP1 cell CPT inconclusive, DT40 TDP1 no CPT inconclusive, HT1080NT lethal inconclusive, HT1080 IDH1KD tx inconclusive and IL1B secr inh -65*.
CCCCCCCCN1C(=O)[C@H](CC(=O)NCc2ccccc2)C[C@@]2(C(=O)OC)CCCCC=C12 was read as TDP1 cell CPT 16µM*, DT40 TDP1 no CPT 15µM*, HT1080NT lethal inconclusive, HT1080 IDH1KD tx inconclusive and IL1B secr inh -82*.
For CCOc1ccc(NC(=O)Cn2c(=O)n(Cc3ccc4c(c3)OCO4)c(=O)c3ccc(C(=O)NC4CCCCC4)cc32)cc1 the results were TDP1 cell CPT 2.6µM* and DT40 TDP1 no CPT 4.6µM*.
CC(C)(C)NC(=O)C(c1ccnc2ccccc12)n1c(=O)c(-c2cc3ccccc3[nH]2)nc2ccccc21 (centres undefined) was read as TDP1 cell CPT inconclusive, DT40 TDP1 no CPT 18µM*, HT1080NT lethal 21µM*, HT1080 IDH1KD tx 23µM* and IL1B secr inh 7.
`CCCS(=O)(=O)c1ncc(Cl)c(C(=O)Nc2sc3c(c2C(=O)NCC)CCCC3)n1` gave TDP1 cell CPT 1µM* and DT40 TDP1 no CPT 0.79µM*.
For CN(CC1CCCO1)S(=O)(=O)c1ccc(C(=O)Nc2nc3cc4c(cc3s2)OCO4)cc1 (centres undefined) the results were TDP1 cell CPT 7.3µM*, DT40 TDP1 no CPT 10µM*, HT1080NT lethal 4%, HT1080 IDH1KD tx -12% and IL1B secr inh 27.
`O=C1C(=O)N(CCCO)C(c2ccc(Br)cc2)/C1=C(\O)c1ccc(Br)cc1` (centres undefined) gave TDP1 cell CPT -2%, DT40 TDP1 no CPT 7%, HT1080NT lethal 0%, HT1080 IDH1KD tx -1% and IL1B secr inh -11.
For CC1CN(C(=O)c2cc(-c3ccc(Cl)s3)nc3ccccc23)CC(C)O1 (centres undefined) the results were TDP1 cell CPT inconclusive, DT40 TDP1 no CPT 16µM*, HT1080NT lethal 5%, HT1080 IDH1KD tx -6% and IL1B secr inh -53*.
C[C@H]1CN=C(Nc2ccccc2)N1CCc1ccc(F)cc1 was read as TDP1 cell CPT -23%, DT40 TDP1 no CPT inconclusive, HT1080NT lethal -3%, HT1080 IDH1KD tx -3% and IL1B secr inh -13.
CCN(CC)S(=O)(=O)c1ccc2oc(C(=O)NC3CC3)c(C)c2c1 was read as TDP1 cell CPT -22%, DT40 TDP1 no CPT 10µM*, HT1080NT lethal 2%, HT1080 IDH1KD tx 0% and IL1B secr inh 24.
CC(C)c1ccc(C(=O)Nc2cccnc2)cc1 was read as TDP1 cell CPT -1%, DT40 TDP1 no CPT -27%, HT1080NT lethal 1%, HT1080 IDH1KD tx 9% and IL1B secr inh -4.
Screening O=C(Nc1ccccc1Cl)c1cc(S(=O)(=O)N2CCCCC2)ccc1N1CCOCC1 returned TDP1 cell CPT inconclusive, DT40 TDP1 no CPT 23µM*, HT1080NT lethal -3%, HT1080 IDH1KD tx -2% and IL1B secr inh -23.
`CCN(CC)S(=O)(=O)c1ccc2nc(CCl)[nH]c2c1` gave TDP1 cell CPT 26µM*, DT40 TDP1 no CPT inconclusive, HT1080NT lethal 2%, HT1080 IDH1KD tx 1% and IL1B secr inh -82*.
COc1cc(C2N(c3ccccc3)CCN2c2ccccc2)ccc1OC(C)=O was read as TDP1 cell CPT -30%, DT40 TDP1 no CPT -17%, HT1080NT lethal 10%, HT1080 IDH1KD tx 6% and IL1B secr inh -24.
Screening COC(=O)c1ccc(COC(=O)C2CCN(S(=O)(=O)c3c(C)cc(C)cc3C)CC2)o1 returned TDP1 cell CPT -2%, DT40 TDP1 no CPT -2%, HT1080NT lethal 1%, HT1080 IDH1KD tx 1% and IL1B secr inh 22.
Screening CC(C)(C)OC(=O)NCCCCCc1nnc(SCc2c(F)cccc2Cl)o1 returned TDP1 cell CPT -24%, DT40 TDP1 no CPT 21µM*, HT1080NT lethal -10%, HT1080 IDH1KD tx -12% and IL1B secr inh 0.
For Cc1cc(C)c2c(CC(=O)Nc3ccc(S(=O)(=O)Nc4ncccn4)cc3)coc2c1 the results were TDP1 cell CPT -17% and DT40 TDP1 no CPT -14%.

High-throughput results (PubChem BioAssay)
